Records with an inconclusive call do not appear. Active and inactive are the calls of the source. Rule for the calls, unless noted: active = hit-call score of the fitted dose curve at least 0.9, where 1 is the maximum; inactive = score below 0.9.
Key:
[1] = read-out: Interleukin-8 (IL8), CXCL8 (gene 3576); experiment: BSK_3C_IL8: BioMAP Diversity Plus: 3C Assay for Interleukin-8 (IL8) Biomarker Activity (AID 2283020); details: primary human endothelial cells (HUVEC); actives raise or lower the signal
Outline: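 Using DMSO-treated wells as the baseline, bidirectional curve fitting was applied to ELISA-measured IL-8 from human umbilical vein endothelial cultures sampled 24 h after compound addition.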

[2] = read-out: Monokine induced gamma interferon (MIG), CXCL9 (gene 4283); experiment: BSK_3C_MIG: BioMAP Diversity Plus: 3C Assay for Monokine induced gamma interferon (MIG) Biomarker Activity (AID 2283021); details: primary human endothelial cells (HUVEC); actives raise or lower the signal;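 for AC50: MIG protein level measured by immunoassay in the treated endothelial cultures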
Outline: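 ELISA-measured MIG in dosed HUVEC 3C cultures at 24 h, analysed by bidirectional fitting with DMSO defining baseline activity.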

[3] = BSK_3C_SRB: Viability Assessment in the BioMAP Diversity Plus: 3C Assay (AID 2283023); details: primary human endothelial cells (HUVEC);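 note: cells read 24 h after compound dosing; fitted both ways against DMSO so a hit may be signal rise or drop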
Outline: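 Cells were dosed with chemical, cultured 24 h, fixed with 10% TCA, stained with 0.1% SRB and read at 560 nm. Human umbilical vein endothelium was used; DMSO served as negative control and baseline.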

[4] = read-out: Matrix Metallopeptidase 1 (MMP1), MMP1 (gene 4312); experiment: BSK_BE3C_MMP1: BioMAP Diversity Plus: BE3C Assay for Matrix Metallopeptidase 1 (MMP1) Biomarker Activity (AID 2283024); details: primary human bronchial epithelial cells; actives raise or lower the signal
Outline: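 In this multiplexed primary-cell system, human bronchial epithelium received chemicals for 24 h before an ELISA for MMP1. Values reflect bidirectional fits normalised to the DMSO baseline.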

[5] = BSK_3C_Vis: BioMAP Diversity Plus: 3C Assay for Morphology Visualization (AID 2283025); details: primary human endothelial cells (HUVEC);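 note: fitted both ways so gain or loss versus DMSO counts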;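 for AC50: light microscopy image of cell morphology used as background control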
Outline: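 Light-microscopy morphology readout, 24 h exposure, human primary umbilical vein endothelium; analysed relative to DMSO with bidirectional fitting.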

[6] = read-out: Pselectin, SELP (gene 6403); experiment: BSK_4H_Pselectin: BioMAP Diversity Plus: 4H Assay for Pselectin Biomarker Activity (AID 2283026); details: primary human endothelial cells (HUVEC); actives raise or lower the signal
Outline: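 Bidirectional fits against DMSO gave the endpoint. Cells: primary human umbilical vein endothelium, chemical-treated for 24 h before ELISA detection of P-selectin.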

[7] = BSK_4H_SRB: Viability Assessment in the BioMAP Diversity Plus: 4H Assay (AID 2283027); details: primary human endothelial cells (HUVEC);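 note: cells exposed to compound for 24 h before staining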;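 for AC50: curves fitted both ways versus DMSO so AC50 may be loss or gain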
Outline: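 Cytotoxicity readout: sulforhodamine B (0.1%) staining of total protein after 10% TCA fixation, measured at 560 nm in human umbilical vein endothelium at 24 h. DMSO set the baseline; fitting was bidirectional.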

[8] = BSK_BE3C_SRB: Viability Assessment in the BioMAP Diversity Plus: BE3C Assay (AID 2283028); details: primary human bronchial epithelial cells;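 for AC50: fitted both ways so AC50 may mark signal gain or loss versus DMSO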
Outline: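 Overt cytotoxicity was assessed as total protein in confluent human primary bronchial epithelial cultures 24 h after chemical addition, using 0.1% sulforhodamine B staining read at 560 nm.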

[9] = read-out: Thrombomodulin, THBD (gene 7056); experiment: BSK_3C_Thrombomodulin: BioMAP Diversity Plus: 3C Assay for Thrombomodulin Biomarker Activity (AID 2283029); details: primary human endothelial cells (HUVEC); actives raise or lower the signal
Outline: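 In a multiplexed primary-cell system, human umbilical vein endothelium received chemical and was assayed 24 h later for thrombomodulin by ELISA. Parallel cultures were SRB-stained (0.1% SRB after 10% TCA fixation, read at 560 nm) to flag cytotoxicity.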

[10] = read-out: Urokinase-type plasminogen activator receptor (uPAR), PLAUR (gene 5329); experiment: BSK_4H_uPAR: BioMAP Diversity Plus: 4H Assay for Urokinase-type plasminogen activator receptor (uPAR) Biomarker Activity (AID 2283030); details: primary human endothelial cells (HUVEC); actives raise or lower the signal
Outline: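 Chemicals are dosed onto human vascular endothelial primary cells (umbilical vein). After 24 h, uPAR is read by ELISA. Gain or loss of signal is fitted relative to DMSO.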

[11] = read-out: Vascular endothelial growth factor receptor 2 (Homo sapiens) (UniProt P35968); experiment: BSK_4H_VEGFRII: BioMAP Diversity Plus: 4H Assay for Vascular endothelial growth factor receptor 2 (VEGFR2) Biomarker Activity (AID 2283031); details: primary human endothelial cells (HUVEC); actives raise or lower the signal
Outline: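 VEGFRII levels on human vascular endothelial primary cells were determined by ELISA at 24 hours post-dosing, with gain- or loss-of-signal fitted against DMSO controls.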

[12] = read-out: Human Leukocyte Antigen - DR isotype (HLADR), HLA-DRA (gene 3122); experiment: BSK_BE3C_HLADR: BioMAP Diversity Plus: BE3C Assay for Human Leukocyte Antigen - DR isotype (HLADR) Biomarker Activity (AID 2283032); details: primary human bronchial epithelial cells; actives raise or lower the signal
Outline: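 BioMAP BE3C format: human bronchial epithelium, 24 h compound treatment, ELISA detection of HLA-DR, with bidirectional analysis relative to DMSO.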

[13] = read-out: Vascular cell adhesion molecule 1 (VCAM1), VCAM1 (gene 7412); experiment: BSK_4H_VCAM1: BioMAP Diversity Plus: 4H Assay for Vascular cell adhesion molecule 1 (VCAM1) Biomarker Activity (AID 2283033); details: primary human endothelial cells (HUVEC); actives raise or lower the signal
Outline: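 In this human endothelial (HUVEC) system, biomarker ELISA was run 24 h after compound addition, and total protein in parallel wells was assessed by SRB at 560 nm; DMSO served as negative control.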

[14] = read-out: Interferon-gamma inducible Protein 10 (IP10), CXCL10 (gene 3627); experiment: BSK_BE3C_IP10: BioMAP Diversity Plus: BE3C Assay for Interferon-gamma inducible Protein 10 (IP10) Biomarker Activity (AID 2283034); details: primary human bronchial epithelial cells; actives raise or lower the signal
Outline: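 BE3C cells (human bronchial epithelial, primary); 24 h exposure; ELISA for IP-10; DMSO-referenced bidirectional fit.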

[15] = read-out: Monokine induced gamma interferon (MIG), CXCL9 (gene 4283); experiment: BSK_BE3C_MIG: BioMAP Diversity Plus: BE3C Assay for Monokine induced gamma interferon (MIG) Biomarker Activity (AID 2283035); details: primary human bronchial epithelial cells; actives raise or lower the signal
Outline: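 hu bronchial epithelial 1° cells, 24 h cpd; MIG by ELISA; bidirectional fit, DMSO = baseline.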

[16] = read-out: Transforming growth factor beta 1 (TGFb1), TGFB1 (gene 7040); experiment: BSK_BE3C_TGFb1: BioMAP Diversity Plus: BE3C Assay for Transforming growth factor beta 1 (TGFb1) Biomarker Activity (AID 2283036); details: primary human bronchial epithelial cells; actives raise or lower the signal
Outline: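 TGF-b1 measured via ELISA, 24 h after chemical dosing of human bronchial epithelial cells (BE3C). Overt cytotoxicity assessed in parallel by SRB (0.1%, TCA-fixed, 560 nm); analysis bidirectional relative to DMSO.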

[17] = read-out: Plasminogen activator inhibitor-1 (PAI1), SERPINE1 (gene 5054); experiment: BSK_BE3C_PAI1: BioMAP Diversity Plus: BE3C Assay for Plasminogen activator inhibitor-1 (PAI1) Biomarker Activity (AID 2283037); details: primary human bronchial epithelial cells; actives raise or lower the signal
Outline: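 In this multiplexed primary-cell system, bronchial epithelial cells receive test chemical and are sampled at 24 h. PAI-1 is read by ELISA, with DMSO serving as negative control for bidirectional fitting.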

[18] = read-out: urokinase plasminogen activator (uPA), PLAU (gene 5328); experiment: BSK_BE3C_uPA: BioMAP Diversity Plus: BE3C Assay for urokinase plasminogen activator (uPA) Biomarker Activity (AID 2283038); details: primary human bronchial epithelial cells; actives raise or lower the signal
Outline: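 Measured by ELISA: uPA from human primary bronchial epithelial cells 24 h after chemical treatment. Values derive from bidirectional curve fitting with DMSO serving as negative control. Total protein by SRB staining in parallel wells flagged overt cytotoxicity.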

[19] = read-out: Urokinase-type plasminogen activator receptor (uPAR), PLAUR (gene 5329); experiment: BSK_BE3C_uPAR: BioMAP Diversity Plus: BE3C Assay for Urokinase-type plasminogen activator receptor (uPAR) Biomarker Activity (AID 2283039); details: primary human bronchial epithelial cells; actives raise or lower the signal
Outline: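 Chemically treated human bronchial epithelial cells (lung primary) are assayed for uPAR by ELISA after 24 h, with data fitted in both directions using DMSO as negative control.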

[20] = target: human Vitamin D Receptor (VDR), VDR (gene 7421) (UniProt P11473); experiment: ATG_VDR_TRANS: Attagene TRANS-FACTORIAL HepG2 Assay for human Vitamin D Receptor (VDR) (AID 2283022; active = hit-call score of the fitted dose curve at least 0.9, where 1 is the maximum)
Chain of human Vitamin D Receptor (VDR), VDR (gene 7421) (P11473 whole entry, looked up, the tested form may be a part): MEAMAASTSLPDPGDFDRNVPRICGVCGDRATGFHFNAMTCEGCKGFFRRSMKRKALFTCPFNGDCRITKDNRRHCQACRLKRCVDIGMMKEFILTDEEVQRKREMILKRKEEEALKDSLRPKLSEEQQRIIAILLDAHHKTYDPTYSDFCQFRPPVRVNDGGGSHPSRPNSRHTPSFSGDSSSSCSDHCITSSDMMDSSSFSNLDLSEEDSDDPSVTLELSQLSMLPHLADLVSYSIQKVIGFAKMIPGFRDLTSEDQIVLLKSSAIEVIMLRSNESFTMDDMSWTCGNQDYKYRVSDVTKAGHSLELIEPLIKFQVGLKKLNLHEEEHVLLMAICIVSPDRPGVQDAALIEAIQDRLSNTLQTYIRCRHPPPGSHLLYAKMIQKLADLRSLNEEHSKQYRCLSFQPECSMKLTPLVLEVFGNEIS
Outline: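 Fluorescence of labelled reporter cDNA fragments, resolved by capillary electrophoresis, gives mRNA induction after 24 h treatment of HepG2 cells carrying transfected Gal4-fusion reporter units. Activity is fitted in the positive direction with DMSO as baseline.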

Measured: AC50

O=C(O)c1ccccc1C(c1ccc(O)cc1)c1ccc(O)cc1
active: [12] 31.6 µM | [14] 31.1 µM | [17] 33.4 µM
not listed: [20]
inactive: all other assays above

CCCCCCCCCCCCN1CCCC1=O
inactive: [20] | [9] | [11]
active: [1] 29.4 µM | [2] 36.7 µM | [3] 33.6 µM | [4] 31.7 µM | [5] 37.3 µM | [6] 30 µM | [7] 33.4 µM | [8] 32.8 µM | [10] 34.9 µM | [12] 26.2 µM | [13] 34.2 µM | [14] 30.6 µM | [15] 35.2 µM | [16] 20 µM | [17] 31.8 µM | [18] 35.1 µM | [19] 32.4 µM

CN(C)C=O
not listed: [20]
inactive: all other assays above

CCOC(=O)CC(O)(CC(=O)OCC)C(=O)OCC
not listed: [20]
inactive: all other assays above

Cc1ccc(S(=O)(=O)O)c(C)c1
inactive: [20]

CCCCCCCCCCCCCC[N+](C)(C)C
inactive: [20] | [10] | [11]
active: [1] 6.77 µM | [2] 8.96 µM | [3] 1.38 µM | [4] 5.8 µM | [5] 3.02 µM | [6] 1.95 µM | [7] 5.31 µM | [8] 5.28 µM | [12] 3.18 µM | [13] 2.83 µM | [14] 3.88 µM | [15] 8.17 µM | [16] 1.52 µM | [17] 2.63 µM | [18] 4.85 µM | [19] 4.06 µM
